# PubChem BioAssay AID1626 (SRMLSC, 2009)
# Hit rate of the full screen: of about 220,000 compounds, about 2,000 (0.91%) were called active. Roughly 2% stayed inconclusive and do not appear here. Only a sample is shown. Results with a measured potency or affinity are listed apart. A number with no mark means an inactive call. Cut-off read from the data, not from the text of the source: inconclusive = inhibition above about 80% without an active follow-up result; inactive = below that; test concentration not stated here.
# Test: M. tuberculosis H37Rv growth inhibitors, H37Rv strain (AID 1626);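 note: bacteria incubated seven days before Alamar blue readout; 0% = bacteria only wells and 100% = bacteria with antibiotic wells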
# Settings: stronger effect = higher value, concentration not given here
row,Compound,inhibition [%]
1,O=C(NCc1csc(-c2cccs2)n1)Nc1ccc(F)cc1F,-1.75
2,OCCNCC(O)Cn1c2ccccc2c2ccccc21 (stereo unspecified),3.13
3,Cc1cc(C)n(CC(O)Cn2c3ccc(Cl)cc3c3cc(Cl)ccc32)c(=O)n1 (stereo unspecified),3.67
4,CCOc1ccc(N=c2scc(-c3ccc(OC)cc3)n2CCO)cc1,27.6
5,OCCn1c(-c2ccccc2)csc1=Nc1ccccc1,3.23
6,Cc1cc(C)cc(C(=O)NCCCc2ccccc2)c1,-1.21
7,CCN(CC)C(=O)C1CCCN(Cc2sccc2C)C1 (stereo unspecified),-5.07
8,Cc1nc(N)nc(COc2ccccc2)n1,-5.7
9,CCc1nc(N2CCCCC2)c2oc3ccccc3c2n1,22.4
10,CCc1nc(N2CCC(C)CC2)c2oc3ccccc3c2n1,21.7
11,O=C(NCCCn1ccnc1)C(=O)NCC(c1cccnc1)N1CCN(c2ccccc2)CC1 (stereo unspecified),0.94
12,COC(=O)/C(=N/Nc1ccccc1)N1CCCc2ccccc21,38.7
13,ClC(=C\c1ccccc1)/C=N/N1CCN(c2ccccn2)CC1,-1.5
14,CC(=O)Nc1ccc(NC(=O)CSc2ccc([N+](=O)[O-])cn2)cc1,-4.39
15,O=C(CSc1ccccn1)Nc1ccc2c(c1)OCCO2,-16.3
16,O=C(Nc1nnc(C2CC2)s1)c1ccncc1,-4.03
17,CCSc1nnc(NC(=O)c2cnccn2)s1,2.03
18,CSc1ncccc1C(=O)Nc1nnc(C2CC2)s1,0.73
19,CC(=O)Nc1nnc(SCc2ccc(F)cc2)s1,1.23
20,O=C(Nc1nnc(SCc2ccc(F)cc2)s1)c1cccnc1Cl,7.86
21,Cc1cnc(C(=O)Nc2nnc(C)s2)cn1,-5.75
22,O=C(Nc1nnc(SCc2c(Cl)cccc2Cl)s1)c1ccc2ncsc2c1,29.9
23,CCSc1nnc(NC(=O)c2cccnc2Cl)s1,-8.72
24,COc1ccc(N2CCN(C(=O)C(C)(C)Oc3ccc(Cl)cc3)CC2)cc1,10.8
25,CCCCn1c(/C=C/c2ccco2)nc2ccccc21,-4.08
26,CN(CCC(=O)Nc1ccc2c(c1)OCO2)Cc1ccccc1,-7.11

row,Compound,inhibition [%]
1,Cc1cccc(S(=O)(=O)NNC(=O)Cc2cccn2C)c1,3.18
2,COc1ccccc1NC(=O)COc1ccc(Br)cc1CNCCCN1CCOCC1,-1.49
3,Oc1ccccc1/C=N/[n+]1ccccc1,-3.35
4,CCc1cc(=O)oc2cc(OCC(=O)O)c(Cl)cc12,-5.56
5,O=C(Nc1nnc(SCc2ccc(F)cc2)s1)c1ccco1,-8.91
6,CCC(=O)Nc1nnc(SCc2ccc(F)cc2)s1,7.4
7,CCCCNC(=O)Nc1ccccc1C(=O)Nc1ccc(OC)cc1,-1.66
8,CCc1cccc(NC(=O)C(NC(=O)C2CCCCC2)C(C)C)c1 (stereo unspecified),-6.21
9,COc1ccc(C)cc1S(=O)(=O)N1c2ccccc2CC1C (stereo unspecified),2.45
10,CCOC(=O)c1cnc(-n2nc(C)cc2C)nc1Nc1cccc(C(=O)O)c1,7.26
11,CCOC(=O)c1cnc(-n2nc(C)cc2C)nc1NC,19.4
12,CCOC(=O)c1cnc(-n2nc(C)cc2C)nc1N1CCOCC1,-9.47
13,CCOC(=O)c1cnc(-n2nc(C)cc2C)nc1N(C)C,4.9
14,CCOC(=O)c1cnc(-n2nc(C)cc2C)nc1NNc1nc(C)cc(C)n1,71.3
15,CCOC(=O)c1cnc(-n2nc(C)cc2C)nc1Nc1ccc(O)cc1,0.145
16,CCOC(=O)c1cnc(-n2nc(C)cc2C)nc1Oc1ccc(C(=O)OC)cc1,8.41
17,CCOC(=O)c1cnc(-n2nc(C)cc2C)nc1Oc1ccc(C#N)cc1,-2.96
18,O=C(O)c1cccnc1Br,1.4
19,Cc1ccc(/C=N/OC(=O)c2nn(C)cc2Cl)cc1,11.9
20,CCC1CSC(Nc2ccc(C(=O)/C=C/c3ccc(OC)c(OC)c3)cc2)=N1 (stereo unspecified),44.8
21,CCCc1cc(=O)[nH]c(SCc2ccc(F)cc2)n1,-1.85
22,COc1cccc(NC(=O)N2CCCc3ccccc32)c1,15
23,COc1cccc2sc(N(CCCN(C)C)C(=O)COc3ccc(Cl)cc3)nc12,-2.48
24,COc1cccc2sc(N(CCCN(C)C)C(=O)c3sc4ccccc4c3Cl)nc12,1.6
25,Cc1cccc(C(=O)Nc2ccccc2C(=O)OCC(=O)Nc2ccc(C#N)cc2)c1,45
